The results in this text go back to PubChem BioAssay.

A short description of assay [1]: compounds binding Alexa647 anti-His antibody – biochemical, small-molecule microarray, 635 nm fluorescence, artefact control for SMM control protein annotation, primary screen (AID 1128).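 Note: score merges feature fluorescence with signal-to-noise for each printed compound spot.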 Conditions: higher = more signal.
Assay [2] concerns Human papillomavirus type 1a E7 protein (residues 1-88). Put plainly: HPV1a E7 small-molecule binders, primary screen, biochemical, small-molecule microarray, residues 1-88, 635 nm (AID 1129). Conditions: small-molecule microarray binding, fluorescence 635 nm; higher = more signal.
The target of assay [3] is Focal adhesion kinase 1 (Homo sapiens) (UniProt Q05397). As to the kind of experiment: PTK2 protein binding on printed compound slides – biochemical, small-molecule microarray, 635/667 nm fluorescence, BSA, DTT, primary screen (AID 1130).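 Note: composite of spot emission at 667 nm and signal to noise over triplicate slides.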 Conditions: 635 nm fluorescence, higher = more signal.
For assay [4], the system named is Fibrinogen (Alexa647-labelled). As to the kind of experiment: Alexa647-fibrinogen binding to printed small molecules – biochemical, small-molecule microarray, 635/667 nm fluorescence, artefact control for SMM control-protein annotation, profiling panel (AID 1131).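 Note: z-score merges 667 nm fluorescence with per-spot signal-to-noise over triplicate slides.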 The following applies: fibrinogen-A647 binding fluorescence, higher = more signal.
For assay [5], the target named is Follistatin (Homo sapiens) (UniProt P19883). Put plainly: FST protein binding to printed compounds – biochemical, small-molecule microarray, 635/667 nm fluorescence, primary screen (AID 1132). The following applies: 635 nm fluorescence, higher = more signal.
Assay [6] has as its target Fibroblast growth factor 2 (Homo sapiens) (UniProt P09038). As to the kind of experiment: basic fibroblast growth factor binding to printed compounds – biochemical, small-molecule microarray, 635/667 nm fluorescence, primary screen (AID 1133). The following applies: FGF2, fluorescence 635/667, higher = more signal.
Assay [7] is described as follows: JC-1 mitochondrial potential readout, lung cancer cells – cell-based, A549, JC-1 fluorescence, basal, 24 h, 100 nL, profiling panel (AID 1138).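 Note: A549 lung adenocarcinoma cells under basal conditions with no added stimulus; test concentration not given here.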 The following applies: higher = more signal.
For assay [8], the system named is Lefty1. Put plainly: Lefty1 protein binding to printed compounds – biochemical, small-molecule microarray, 635/667 nm fluorescence, primary screen (AID 1139). Conditions: fluorescence 635/667, higher = more signal.
Assay [9] has as its system wheat germ agglutinin (Triticum aestivum), Alexa647-labelled. Put plainly: Alexa647-WGA lectin binding to printed small molecules – biochemical, small-molecule microarray, 635/667 nm fluorescence, artefact control for SMM control-protein annotation, profiling panel (AID 1140).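 Note: score merges 667 nm feature emission with signal to noise over triplicate slides.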 Conditions: WGA-A647 binding, 635 nm fluorescence, higher = more signal.
Assay [10] has as its target Luciferin 4-monooxygenase (Photinus pyralis) (UniProt P08659). Put plainly: inhibition of purified Photinus pyralis luciferase – biochemical, luminescence, purified enzyme, 2006 set, primary screen (AID 1141).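 Note: cell-free assay with purified firefly luciferase at 100 ng per well in PBS; test concentration not given here.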 The following applies: purified firefly luciferase, SteadyGlo luminescence, 30 min; higher = more signal, called active from +8 up or from −8 down.
Assay [11] has as its system Wnt5a (protein binding on small-molecule microarray). Put plainly: small molecules binding Wnt5a protein – biophysical, small-molecule microarray, 635/667 nm fluorescence, primary screen (AID 1142).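 Note: fluorescence read at 667 nm with signal to noise per printed feature.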 Conditions: 635 nm fluorescence, higher = more signal.
Assay [12] in a line: ATP-based viability of Huh7 replicon cells – cell-based, CellTiter-Glo luminescence, basal, 48 h, cytotoxicity control for HCV replication inhibitor project, primary screen (AID 1143).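 Note: Huh7 hepatoma cells carrying a hepatitis C replication reporter with no stimulus; test concentration not given here.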 The following applies: higher = more signal, called active from +8 up or from −8 down. (In general: Replicon systems follow genome replication, usually without infectious particles.)
Assay [13] in a line: Pseudomonas biofilm growth suppression – PAO1 strain, BacTiter-Glo luminescence, LB-PBS, primary screen (AID 1144). Conditions: P. aeruginosa PAO1 biofilm, 12 h, higher = more signal.
A short description of assay [14]: basal CRE-LacZ reporter activity in PC12 – cell-based, unstimulated, primary screen (AID 1145). The following applies: no forskolin, luminescence, 4.5 h, higher = more signal, called active from +8 up or from −8 down.
The nature of assay [15]: forskolin-driven CRE-LacZ activity in PC12 – cell-based, CRE-LacZ reporter, forskolin-stimulated, primary screen (AID 1146).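 Note: PC12 cells with 6xCRE LacZ reporter stimulated by forskolin 10 µM; beta-galactosidase reporter signal reflecting CREB driven transcription.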 Conditions: luminescence, 4.5 h, higher = more signal, called active from +8 up or from −8 down.
The target of assay [16] is Streptavidin (Streptomyces avidinii) (UniProt P22629). Put plainly: compounds binding control protein streptavidin – biophysical, small-molecule microarray, 635/667 nm fluorescence, artefact control for SMM compound annotation, primary screen (AID 1147).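 Note: signal reflects streptavidin binding to arrayed compounds as a control protein.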 The following applies: higher = more signal.
Assay [17] can be described thus: probe aInhba binding on compound microarray – biochemical, small-molecule microarray, 635/667 nm fluorescence, primary screen (AID 1148).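 Note: score merges 667nm spot fluorescence with signal-to-noise for antibody binding to printed compounds.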 The following applies: higher = more signal.
Assay [18] concerns the target Torsin-1A (Homo sapiens) (UniProt O14656). Put plainly: TOR1A wild-type binding on microarray – cell lysate, small-molecule microarray, lysate, 635/667 nm, primary screen (AID 1149). The following applies: COS7 hTOR1A-WT lysate, 635 nm fluorescence, higher = more signal.
Assay [19] has the same target. As to the kind of experiment: torsin A mutant lysate binding on microarrays – cell lysate, small-molecule microarray, COS7 lysate, 635/667 nm fluorescence, primary screen (AID 1150).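 Note: score pools 667 nm emission and signal to noise measuring lysate protein binding.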 The following applies: COS7 hTOR1A mutant lysate, 635 nm fluorescence, higher = more signal.
The subject of assay [20] is Sonic hedgehog protein (Shh). As to the kind of experiment: Sonic hedgehog microarray binding compounds – biochemical, small-molecule microarray, 635/667 nm fluorescence, primary screen (AID 1151).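 Note: Shh protein binding to compounds spotted on small-molecule microarray slides; score combines spot fluorescence intensity with signal-to-noise across triplicate slides.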 The following applies: 635 nm fluorescence, higher = more signal.

Structures are written as SMILES. Active and inactive are the calls of the source. Unless noted, the rule behind the calls is not given here.

Follistatin (Homo sapiens), sequence (P19883 whole entry, looked up): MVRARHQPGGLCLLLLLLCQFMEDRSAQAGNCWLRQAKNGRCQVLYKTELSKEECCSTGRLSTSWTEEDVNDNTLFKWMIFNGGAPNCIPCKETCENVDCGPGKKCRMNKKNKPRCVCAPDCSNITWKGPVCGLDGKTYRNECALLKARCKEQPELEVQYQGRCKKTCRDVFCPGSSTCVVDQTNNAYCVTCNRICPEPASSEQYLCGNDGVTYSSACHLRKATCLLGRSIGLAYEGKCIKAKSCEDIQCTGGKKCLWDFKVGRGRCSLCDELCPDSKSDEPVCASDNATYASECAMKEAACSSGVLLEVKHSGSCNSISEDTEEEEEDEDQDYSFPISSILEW
Torsin-1A (Homo sapiens), sequence (O14656 whole entry, looked up): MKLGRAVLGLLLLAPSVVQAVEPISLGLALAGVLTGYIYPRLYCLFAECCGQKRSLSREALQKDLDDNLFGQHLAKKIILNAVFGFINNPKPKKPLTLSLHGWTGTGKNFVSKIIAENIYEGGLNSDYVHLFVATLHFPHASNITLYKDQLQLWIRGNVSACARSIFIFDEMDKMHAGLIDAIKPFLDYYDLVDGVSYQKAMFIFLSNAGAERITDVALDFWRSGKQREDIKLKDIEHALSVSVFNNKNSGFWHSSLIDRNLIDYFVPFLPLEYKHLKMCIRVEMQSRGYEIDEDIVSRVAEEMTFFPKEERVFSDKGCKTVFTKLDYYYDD
Streptavidin (Streptomyces avidinii), sequence (P22629 whole entry, looked up): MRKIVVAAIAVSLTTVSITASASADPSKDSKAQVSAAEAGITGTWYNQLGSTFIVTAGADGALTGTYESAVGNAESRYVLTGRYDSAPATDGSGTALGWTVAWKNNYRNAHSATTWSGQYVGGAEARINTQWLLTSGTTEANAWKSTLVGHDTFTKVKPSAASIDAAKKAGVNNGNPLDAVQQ
Luciferin 4-monooxygenase (Photinus pyralis), sequence (P08659 whole entry, looked up): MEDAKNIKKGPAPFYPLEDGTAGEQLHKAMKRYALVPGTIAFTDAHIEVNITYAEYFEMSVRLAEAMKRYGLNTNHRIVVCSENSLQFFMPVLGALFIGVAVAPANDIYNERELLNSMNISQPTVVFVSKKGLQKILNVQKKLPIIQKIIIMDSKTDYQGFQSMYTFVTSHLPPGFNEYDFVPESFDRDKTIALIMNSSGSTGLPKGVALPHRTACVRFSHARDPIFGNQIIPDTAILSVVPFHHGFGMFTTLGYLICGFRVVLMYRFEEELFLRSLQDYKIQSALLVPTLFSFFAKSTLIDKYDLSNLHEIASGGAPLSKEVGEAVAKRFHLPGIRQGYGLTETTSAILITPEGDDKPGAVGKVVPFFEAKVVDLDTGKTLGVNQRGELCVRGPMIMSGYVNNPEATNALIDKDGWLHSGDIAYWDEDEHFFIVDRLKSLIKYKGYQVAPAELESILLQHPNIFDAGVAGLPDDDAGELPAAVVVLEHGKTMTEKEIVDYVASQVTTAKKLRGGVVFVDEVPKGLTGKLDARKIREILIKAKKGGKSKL
Focal adhesion kinase 1 (Homo sapiens), sequence (Q05397 whole entry, looked up): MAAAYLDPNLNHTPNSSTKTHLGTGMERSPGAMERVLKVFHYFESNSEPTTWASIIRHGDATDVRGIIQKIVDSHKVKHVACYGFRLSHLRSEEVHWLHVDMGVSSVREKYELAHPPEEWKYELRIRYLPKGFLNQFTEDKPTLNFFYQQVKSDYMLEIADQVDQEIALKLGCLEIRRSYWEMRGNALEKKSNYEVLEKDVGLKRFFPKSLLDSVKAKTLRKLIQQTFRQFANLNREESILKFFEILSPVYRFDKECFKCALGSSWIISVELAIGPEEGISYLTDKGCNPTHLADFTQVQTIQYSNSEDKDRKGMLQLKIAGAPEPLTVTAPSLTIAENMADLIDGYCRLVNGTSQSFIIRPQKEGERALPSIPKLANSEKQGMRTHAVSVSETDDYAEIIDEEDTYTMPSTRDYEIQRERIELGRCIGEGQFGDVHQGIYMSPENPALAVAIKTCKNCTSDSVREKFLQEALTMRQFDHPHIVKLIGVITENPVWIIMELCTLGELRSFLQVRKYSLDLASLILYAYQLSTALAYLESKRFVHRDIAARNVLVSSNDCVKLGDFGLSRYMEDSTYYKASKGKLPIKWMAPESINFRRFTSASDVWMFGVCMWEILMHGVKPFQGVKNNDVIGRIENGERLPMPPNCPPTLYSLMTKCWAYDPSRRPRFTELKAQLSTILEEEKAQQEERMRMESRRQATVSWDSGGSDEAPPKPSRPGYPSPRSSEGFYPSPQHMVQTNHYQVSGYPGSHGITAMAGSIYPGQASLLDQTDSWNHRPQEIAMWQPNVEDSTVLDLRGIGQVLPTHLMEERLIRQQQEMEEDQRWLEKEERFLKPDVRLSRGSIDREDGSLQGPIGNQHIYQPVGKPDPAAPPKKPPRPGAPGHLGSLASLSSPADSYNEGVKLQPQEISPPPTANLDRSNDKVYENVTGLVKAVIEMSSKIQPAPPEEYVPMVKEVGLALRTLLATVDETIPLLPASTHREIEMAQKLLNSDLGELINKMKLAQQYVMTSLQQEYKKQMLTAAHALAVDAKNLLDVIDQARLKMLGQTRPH
Fibroblast growth factor 2 (Homo sapiens), sequence (P09038 whole entry, looked up): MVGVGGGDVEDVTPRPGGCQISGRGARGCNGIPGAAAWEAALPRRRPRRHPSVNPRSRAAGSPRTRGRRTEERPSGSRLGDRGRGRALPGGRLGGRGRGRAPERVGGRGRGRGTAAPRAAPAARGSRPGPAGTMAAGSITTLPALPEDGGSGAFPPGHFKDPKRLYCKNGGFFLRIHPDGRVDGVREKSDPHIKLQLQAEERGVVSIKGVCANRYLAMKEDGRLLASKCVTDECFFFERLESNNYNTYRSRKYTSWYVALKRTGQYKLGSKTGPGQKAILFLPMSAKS

Take `C=CCNC(=O)[C@@H]1[C@H]2C(=O)O[C@H](c3ccccc3)[C@H](c3ccccc3)N2[C@H](c2ccccc2OCCO)[C@@]12C(=O)N(C(=O)OCCOC)c1ccc(C#CC3=CCCCC3)cc12`: the composite z-score in assay [1] was determined as 1.66; in assay [2], 1.19; in assay [3], 0.636; in assay [4], 0.682; in assay [5], 1.01; in assay [6] it was 1.43. Further, the composite z-score in assay [8] was 0.949; in assay [9], 0.762; in assay [11], 0.18; in [16], 0.497; in assay [17], -0.146; in assay [18], 0.458. Besides, the figures for the composite z-score in [19] and in assay [20] were 0.669 and 0.634, respectively. Further, the z-score in assay [7] is -0.663; in assay [10], -1.53 (inactive); in assay [12] it was -4.3 (inactive); in assay [13], -0.348 (inactive); in [14], 0.0614 (inactive); in [15], -1.49 (inactive).
As to `CC(C)CN1C(=O)[C@@]2(c3ccc([N+](=O)[O-])cc3)CC(=O)N(CC34CC5CC(CC(C5)C3)C4)[C@@H]2c2ccc(CO)cc21`, the composite z-score in assay [1] was 2.34; in assay [2], -0.636; in [3], -0.253; in assay [4], 0.233; in assay [5], -1.16; in [6], -1.14. In addition, the composite z-score in assay [8] was -0.969; in assay [9], -0.323; in assay [11] it was -0.765; in [16], -0.877; in assay [17], -0.128; in assay [18], -1.22. The composite z-score was -1.08 in assay [19] and -1.51 in [20]. In addition, the z-score in assay [7] was -0.422; in assay [10] it was 0.0209 (inactive); in [12] it was -4.16 (inactive); in [13], -1.58 (inactive); in assay [14], -0.348 (inactive); in assay [15] it was 0.134 (inactive).
For `CCCCN1CC=CC23O[C@@H]4C=CCOC(=O)[C@@H]4[C@H]2C(=O)N(C(C)CO)[C@@H]3C1=O` (stereo not given in full), the composite z-score in assay [1] is -0.461; in assay [2] it was -1.01; in assay [3] it was -0.243; in [4] it was -1.32; in assay [5], -1.55; in [6], -0.588. In addition, the composite z-score in assay [8] was -1.56; in assay [9], -1.02; in [11], -0.166; in assay [16] it was -0.78; in [17], -0.128; in assay [18], 0.0171. For the same compound, the composite z-score was -0.241 in [19] and -0.213 in assay [20]. For the same compound, the z-score is -0.414 in [7]; -0.313 (inactive) in assay [10]; -0.251 (inactive) in assay [12]; 1.27 (inactive) in assay [13]; -0.488 (inactive) in [14]; 0.401 (inactive) in assay [15].
As for `COc1ccc(C(O)C2C=CC3C(=O)N(c4ccccc4)C(=O)C3N2Nc2ccc(C#N)cc2)c2ccccc12` (stereo not given), the composite z-score was 1.67 in assay [1]; 1.25 in assay [2]; 0.0632 in assay [3]; 0.979 in [4]; 0.944 in assay [5]; -0.012 in [6]. In addition, the composite z-score in assay [8] amounted to 0.392; in assay [9] it was 1.04; in assay [11] it was 0.0756; in [16], 2.49; in assay [17] it was 0.442; in assay [18], 0.109. Also, the composite z-score in assay [19] was 0.917; in assay [20], -0.149. Further, the z-score is -0.616 in assay [7]; -0.786 (inactive) in [10]; -0.127 (inactive) in assay [12]; -0.856 (inactive) in assay [13]; -0.143 (inactive) in assay [14]; 0.976 (inactive) in assay [15].
As for `O=C1c2ccccc2[C@](Cc2ccccc2I)(C(=O)NCc2ccccc2)[C@H](c2ccc(CO)cc2)N1C1CCCCC1`, the composite z-score in [1] stood at 2.68; in assay [2], 1.2; in assay [3] it was 0.699; in assay [4], 0.945; in assay [5], 1.54; in assay [6], 1.93. Also, the composite z-score turned out to be 1.42 in assay [8]; 1.04 in assay [9]; 0.52 in [11]; 1.71 in assay [16]; 0.295 in [17]; 0.326 in assay [18]. In addition, the values for the composite z-score in [19] and in assay [20] were 0.489 and 1.75, respectively. For the same compound, the z-score in assay [7] is -0.0853; in [10], -0.0828 (inactive); in assay [12], -4.84 (inactive); in assay [13], -0.479 (inactive); in assay [14], 0.0655 (inactive); in assay [15] it was -0.183 (inactive).
